High-throughput results: PubChem, National Center for Advancing Translational Sciences (NCATS)
Hits are enriched below; roughly 17% of the tested compounds scored in any of these assays.
HT1080-NT tox – kills 2HG-producing HT-1080-NT fibrosarcoma cells; HT-1080-NT fibrosarcoma viability, CellTiter-Glo ATP luminescence, 48 h; Potency, µM (doses to about 46.1 µM), inactives show at the top dose activity, negative = less viability, actives largely listed as cytotoxic; 360,000 tested, 1.6% active; AID 686970;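 also: NT is the 2HG producing partner of a matched IDH1 knockdown line; 0% = DMSO-treated cells and -100% = media-only wells without cells; nearly all actives have a fitted effect of over 55% in size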
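HT-1080-NT; 750 cells/well; 5% FBS RPMI; 48 h compound, 37 degrees C; CellTiter-Glo luminescence; curve fitting and curve-class assignment.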
HT1080 IDH1KD tx – kills HT-1080 cells with IDH1 knockdown | HT-1080 IDH1 knockdown viability, ATP luminescence, 48 h | Potency, µM (highest dose often 46.1 µM), inactives show at the top dose activity, negative = toxicity, hits mostly cytotoxic | 360,000 tested, 2% active | AID 686971;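 also: 0% = DMSO wells and -100% = cell-free medium wells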
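Assay cells: HT-1080 with IDH1 knockdown, 750 per well, RPMI/5% FBS. Exposure: 48 h at 37 °C following 2 h pre-incubation. Read: CellTiter-Glo luminescence; fitted concentration-response, curve class assigned.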
TDP1 cell noCPT – qHTS for Inhibitors of human tyrosyl-DNA phosphodiesterase 1 (TDP1): qHTS in cells in absence of CPT | DT40 Tdp1-/- hTDP1 cells, no CPT, ATP luminescence, 48 h | Potency, µM (doses to about 46.2 µM), inactives show top-dose activity change, negative = growth inhibition, actives largely listed as inhibitors | 420,000 tested, 15% active | AID 686978, 2013; also: % is scaled to controls: 0 for no effect and ±100 for the full control effect; nearly all actives have a fitted effect of over 55% in size
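DT40 Tdp1-/-;hTDP1 cells, no CPT (DMSO vehicle only), 400 cells/well; compounds pin-transferred; ≥48 hr, 37 °C; CellTiter-Glo 30 min RT dark, luminescence read.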
HepG2 tox – HepG2 cytotoxicity, counter-screen for TGF-b inhibitors; Potency, µM (titrated, usually from 46.1 µM), for the others: at the top dose activity change, negative = cytotoxicity, hits mostly cytotoxic; HepG2 CAGA-GFP viability, ATP luminescence, 18 h; 410,000 tested, 0.76% active; AID 588856
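HepG2 CAGA-GFP cells (1000/well, DMEM with 1% FBS) received compound, then TGF-beta at 500 pg/mL final, and were incubated 18 hours at 37 degrees C. Viability was read by CellTiter-Glo luminescence. Media-only wells were set as complete cell-killing and DMSO as no toxicity.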
TGFb inhibitor – inhibitors of TGF-b signaling; HepG2 CAGA-GFP TGF-b/SMAD3 reporter, GFP fluorescence, 18 h; TGF-beta stimulated, 500 pg/mL final; Potency, µM (top dose mostly 46.1 µM), for inactives: at the top dose activity, negative = inhibition, actives largely listed as inhibitors; 410,000 tested, 1.2% active; AID 588855; also: % is scaled to controls: 0 for no effect and ±100 for the full control effect; nearly all actives have a fitted effect of over 65% in size
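First, reporter cells (HEPG2 CAGA-GFP) rested 2 h at 37 degrees C. Next, compounds were pinned in and TGF-beta added to 500 pg/mL final. After 18 h, GFP was imaged per cell and summed per well.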
DT40 TDP1 CPT – growth inhibition of DT40 Tdp1-/-;hTDP1 cells with camptothecin (screen for TDP1 inhibitors); chicken DT40 Tdp1-/-;hTDP1 cells + 20 nM CPT, ATP luminescence, 48 h; Potency, µM (top dose mostly 46.2 µM), for inactives: at the top dose activity change, negative = growth inhibition, usual class: inhibitors; 420,000 tested, 12% active; AID 686979; also: % is scaled to controls: 0 for no effect and ±100 for the full control effect; nearly all actives have a fitted effect of over 55% in size
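Cell growth measured by CellTiter-Glo luminescence after a minimum 48 h, 37 C compound exposure with 20 nM CPT in Tdp1-knockout DT40 cells stably expressing hTDP1, seeded 400/well; qHTS titration format.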
* marks the source's active call; other numbers are inactive results; ? = inconclusive; . = no result given. Calls follow the shape of the dose curve; as a rule, active = well fitted curve in the direction sought with a large enough effect; inconclusive = small, poorly fitted or top-dose-only effect, or another doubt; inactive = no such curve, though single readings can be large; an effect the other way counts as inactive or inconclusive. Potency is read from the fitted curve at half-maximal effect.

SMILES	HT1080-NT tox	HT1080 IDH1KD tx	TDP1 cell noCPT	HepG2 tox	TGFb inhibitor	DT40 TDP1 CPT
O=C(CN1CCCCCC1)Nc1ccc(F)c(F)c1	-1%	3%	-16%	-1%	-6%	-6%
O=C(Cn1c(NCCCO)nc2ccccc21)c1ccc(F)cc1	-6%	-2%	-26%	-1%	5%	-24%
O=C(NNC(=S)NC1CCCCC1)c1ccccc1O	?	?	?	-23%	?	6%
c1ccc(Cc2nn3c(-c4ccncc4)nnc3s2)cc1	4%	-8%	-27%	-4%	-4%	?
CCN(CCNC(=O)C1CCCN(c2ncnc3c2nc2n3CCCCC2)C1)Cc1ccccc1 (stereo unspecified)	-3%	-7%	26µM*	-23%	-6%	?
COc1ccc(NC(=O)c2cc(C3CCCCN3C(=O)CCCc3ccccc3)on2)c(C)c1 (stereo unspecified)	6%	7%	-90%	-18%	-9%	0.73µM*
O=C(c1ccccc1)N1CN2CN(C(=O)c3ccccc3)CC([N+](=O)[O-])(C2)C1	15%	6%	1%	6%	11%	9%
COc1cccc(C(=O)NCCS(=O)(=O)NCCCc2ccccc2)c1	6%	0%	-16%	8%	-2%	-20%
O=[N+]([O-])c1cccc2c(N3CCOCC3)ccnc12	?	-14%	15µM*	-40%	?	?
Cn1nc(C(=O)N2CCN(c3ccccc3)CC2)c2c1-c1ccccc1SC2	.	.	9%	-26%	-1%	-5%
COc1ccc(/C(C)=N/OCC(=O)N=Nc2c(O)[nH]c3ccc(Br)cc23)cc1	22%	?	18µM*	-11%	-3%	?
Oc1ccc(N=Nc2cccc(C(F)(F)F)c2)cc1C=Nc1ccc(N2CCOCC2)cc1	-3%	-1%	18µM*	-21%	-2%	23µM*
Cc1cccc(N2CCN(C(=O)c3ccc(CNc4c(N5CCC(C)CC5)c(=O)c4=O)cc3)CC2C)c1 (stereo unspecified)	-1%	0%	?	-6%	?	21µM*
CC(C)CN(C(=O)CCCOc1ccc(Cl)cc1Cl)c1c(N)n(Cc2ccccc2)c(=O)[nH]c1=O	-18%	?	26µM*	-43%	?	?
CC(C)NC(=O)N(O)C1N(Cc2ccc3c(c2)OCO3)C(=S)SC1(C)C (stereo unspecified)	-4%	-4%	15µM*	-23%	-15%	?
COc1cc(NC(=O)CCc2nnc3ccc(N4CCOCC4)nn23)cc(OC)c1OC	13%	6%	22%	-13%	14%	2%
CCOc1ncccc1C(=O)NCc1ccc(OC)cc1	?	8.9µM*	15µM*	-8%	12%	16µM*
CC[C@]12C(=O)N(C)C[C@H]([C@@H]3C(=O)N(Cc4ccccc4)C(=O)[C@@H]31)N2C(=O)c1ccc(Br)cc1	-1%	-10%	1%	12%	-1%	9%
Cc1ccc(/C=N/Nc2ncc(Cl)cc2Cl)s1	6.3µM*	7.1µM*	?	-31%	?	?
Cc1nc2ccccc2c(=O)n1-c1ccc(NC(=O)C(F)(F)F)cc1	.	.	-18%	-6%	?	-21%
CCCCOc1ccc(C(=O)Nc2ccc3c(c2)CCCN3S(=O)(=O)c2ccc(C)cc2)cc1	.	.	?	-21%	?	?
COc1cc(/C=C2\SC(=S)N(CCC(=O)N3CCN(C)CC3)C2=O)cc(OC)c1OC	-1%	-1%	15µM*	-13%	-12%	?
COc1ccc(NS(=O)(=O)c2cc(NC(=O)c3cccs3)ccc2N2CCCC2)cc1	10%	0%	21µM*	-22%	-9%	?
O=C(Nc1ccccc1)C(=O)Nc1ccc2c(c1)N(C(=O)C1CC1)CCC2	?	?	23µM*	-75%	12%	21µM*
CCc1ccc(NC(=O)C(=O)N/N=C(\C)CC(=O)NCc2ccc(Cl)cc2)cc1	-3%	-1%	-24%	-9%	-4%	-10%
SMILES	HT1080-NT tox	HT1080 IDH1KD tx	TDP1 cell noCPT	HepG2 tox	TGFb inhibitor	DT40 TDP1 CPT
O=C1ON=C(c2ccccc2)/C1=C\c1ccco1	10%	12%	-5%	-12%	?	-14%
Cc1coc2c1C(=O)C(=O)c1c-2ccc2c1CCCC2(C)C	-17%	-17%	1.3µM*	-32%	?	0.82µM*
COc1ccc(C(=O)NC2CCCN(Cc3ccccc3F)C2)c(OC)c1OC (stereo unspecified)	-5%	-6%	5.2µM*	-38%	?	?
OC(CSc1c(Cl)cccc1Cl)CN1CCN(c2ccc(F)cc2)CC1 (stereo unspecified)	17%	6%	?	16%	17%	?
N#CCCN(C(=O)COC(=O)c1ccc(S(=O)(=O)Nc2ccccc2)cc1)c1ccccc1	3%	3%	-27%	-2%	-14%	-2%
CC(C)c1ccc(NC(=O)C2CCN(S(=O)(=O)c3cccc4nsnc34)CC2)cc1	.	.	?	-4%	24%	?
O=C1c2cccc3cccc(c23)C(=O)N1CC1CCN(S(=O)(=O)c2ccc(F)cc2)CC1	?	10%	12µM*	-30%	?	?
Nc1ccc(C(=O)Oc2ccccc2)c(O)c1	.	.	?	.	.	7%
CCCCCCN1C[C@H](O)[C@@H](n2cc(C3CC3)nn2)C[C@@H]1c1ccc(C)cc1	0%	-2%	26µM*	-40%	?	?
c1ccc2c(c1)[nH]c1nc(SCCN3CCOCC3)nnc12	-2%	-3%	?	-16%	-7%	-21%
